Screen size: about 5,500 compounds; about 2,000 (36%) were called active. About 18% were inconclusive and are not listed. The list shows a part of the results. Unmarked numbers belong to inactive results. Cut-off read from the data, not from the text of the source: active = normalized growth mostly below about 0.91 (no sharp cut-off); inconclusive = no clear call, values can overlap the other calls; inactive = mostly above about 0.92.
Experiment: chemical genetic growth profiling, strain panel (AID 1159580);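 note: tested at 20 µM; growth read once vehicle control cultures reached saturation at 30 °C; 1 = growth at the plate median or of vehicle wells; lower values mean less growth of the strain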
Conditions: growth OD

Compound: C[C@]12CCC3C(CC[C@H]4C[C@@H](O)CC[C@]34C)C1CCC2=O (some centres undefined)
- normalized growth (S. cerevisiae deletion strains, locus YKL068W, stronger effect = lower value): 1.03
- normalized growth (S. cerevisiae deletion strains, locus YKL085W, strain MDH1 (second series), stronger effect = lower value): 0.973
- normalized growth (S. cerevisiae deletion strains, locus YKL085W, strain MDH1, stronger effect = lower value): 0.973
- normalized growth (S. cerevisiae deletion strains, locus YKL160W, strain elf1, stronger effect = lower value): 0.919
- normalized growth (S. cerevisiae deletion strains, locus YKL190W, strain CNB1, stronger effect = lower value): 0.862 (active)
- normalized growth (S. cerevisiae deletion strains, locus YKR001C, strain vps1, stronger effect = lower value): 0.899 (active)
- normalized growth (S. cerevisiae deletion strains, locus YKR026C, strain gcn3, stronger effect = lower value): 1.06
- normalized growth (S. cerevisiae deletion strains, locus YKR091W, strain srl3, stronger effect = lower value): 1.05
- normalized growth (S. cerevisiae deletion strains, locus YLL001W, strain dnm1, stronger effect = lower value): 0.923
- normalized growth (S. cerevisiae deletion strains, locus YLL026W, stronger effect = lower value): 0.994
- normalized growth (S. cerevisiae deletion strains, locus YLL041C, strain sdh2, stronger effect = lower value): 1.04
- normalized growth (S. cerevisiae deletion strains, locus YLR027C, strain aat2, stronger effect = lower value): 0.939
- normalized growth (S. cerevisiae deletion strains, locus YLR039C, strain RIC1, stronger effect = lower value): 0.388 (active)
- normalized growth (S. cerevisiae deletion strains, locus YLR058C, strain SHM2, stronger effect = lower value): 0.799 (active)
- normalized growth (S. cerevisiae deletion strains, locus YLR102C, strain apc9, stronger effect = lower value): 1.02
- normalized growth (S. cerevisiae deletion strains, locus YLR113W, strain HOG1, stronger effect = lower value): 1.01
- normalized growth (S. cerevisiae deletion strains, locus YLR221C, strain rsa3, stronger effect = lower value): 0.86 (active)
- normalized growth (S. cerevisiae deletion strains, locus YLR258W, strain gsy2, stronger effect = lower value): 0.945
- normalized growth (S. cerevisiae deletion strains, locus YLR262C, strain YPT6 (second series), stronger effect = lower value): 0.435 (active)
- normalized growth (S. cerevisiae deletion strains, locus YLR262C, strain YPT6, stronger effect = lower value): 0.413 (active)
- normalized growth (S. cerevisiae deletion strains, locus YLR268W, strain sec22, stronger effect = lower value): 0.834 (active)
- normalized growth (S. cerevisiae deletion strains, locus YLR320W, strain mms22, stronger effect = lower value): 0.606 (active)
- normalized growth (S. cerevisiae deletion strains, locus YLR330W, strain CHS5, stronger effect = lower value): 0.87 (active)
- normalized growth (S. cerevisiae deletion strains, locus YLR342W, strain FKS1 (second series), stronger effect = lower value): 0.733 (active)
- normalized growth (S. cerevisiae deletion strains, locus YLR342W, strain FKS1, stronger effect = lower value): 0.995
- normalized growth (S. cerevisiae deletion strains, locus YLR357W, strain rsc2, stronger effect = lower value): 1.16 [resistant] (active)
- normalized growth (S. cerevisiae deletion strains, locus YLR370C, strain arc18, stronger effect = lower value): 1.04
- normalized growth (S. cerevisiae deletion strains, locus YLR371W, strain rom2, stronger effect = lower value): 1.03
- normalized growth (S. cerevisiae deletion strains, locus YLR384C, strain iki3, stronger effect = lower value): 1.03
- normalized growth (S. cerevisiae deletion strains, locus YLR418C, strain cdc73, stronger effect = lower value): 0.589 (active)
- normalized growth (S. cerevisiae deletion strains, locus YML016C, strain PPZ1, stronger effect = lower value): 0.931
- normalized growth (S. cerevisiae deletion strains, locus YML032C, strain rad52, stronger effect = lower value): 0.744 (active)
- normalized growth (S. cerevisiae deletion strains, locus YML120C, strain ndi1, stronger effect = lower value): 0.935
- normalized growth (S. cerevisiae deletion strains, locus YML124C, strain tub3, stronger effect = lower value): 0.944
- normalized growth (S. cerevisiae deletion strains, locus YMR058W, strain fet3, stronger effect = lower value): 0.943
- normalized growth (S. cerevisiae deletion strains, locus YMR078C, strain ctf18, stronger effect = lower value): 0.979
- normalized growth (S. cerevisiae deletion strains, locus YMR125W, strain sto1, stronger effect = lower value): 1.06
- normalized growth (S. cerevisiae deletion strains, locus YMR129W, stronger effect = lower value): 1.04
- normalized growth (S. cerevisiae deletion strains, locus YMR205C, strain PFK2, stronger effect = lower value): 0.94
- normalized growth (S. cerevisiae deletion strains, locus YMR223W, strain ubp8, stronger effect = lower value): 0.794 (active)
- normalized growth (S. cerevisiae deletion strains, locus YMR231W, strain pep5, stronger effect = lower value): 1.01
- normalized growth (S. cerevisiae deletion strains, locus YMR263W, strain SAP30, stronger effect = lower value): 0.925
- normalized growth (S. cerevisiae deletion strains, locus YMR307W, strain GAS1, stronger effect = lower value): 0.963
- normalized growth (S. cerevisiae deletion strains, locus YNL067W, strain RPL9B, stronger effect = lower value): 0.825 (active)
- normalized growth (S. cerevisiae deletion strains, locus YNL071W, strain lat1, stronger effect = lower value): 0.663 (active)
- normalized growth (S. cerevisiae deletion strains, locus YNL153C, strain GIM3, stronger effect = lower value): 0.747 (active)
- normalized growth (S. cerevisiae deletion strains, locus YNL183C, strain NPR1, stronger effect = lower value): 0.874
- normalized growth (S. cerevisiae deletion strains, locus YNL209W, strain ssb2, stronger effect = lower value): 0.965
- normalized growth (S. cerevisiae deletion strains, locus YNL233W, strain BNI4, stronger effect = lower value): 0.747 (active)
- normalized growth (S. cerevisiae deletion strains, locus YNL248C, strain rpa49, stronger effect = lower value): 0.888
- normalized growth (S. cerevisiae deletion strains, locus YNL250W, strain rad50, stronger effect = lower value): 0.934
- normalized growth (S. cerevisiae deletion strains, locus YNL271C, strain bni1, stronger effect = lower value): 0.94
- normalized growth (S. cerevisiae deletion strains, locus YNL298W, strain CLA4, stronger effect = lower value): 0.869 (active)
- normalized growth (S. cerevisiae deletion strains, locus YNL307C, strain MCK1, stronger effect = lower value): 0.366 (active)
- normalized growth (S. cerevisiae deletion strains, locus YNL322C, strain KRE1 (second series), stronger effect = lower value): 1.03
- normalized growth (S. cerevisiae deletion strains, locus YNL322C, strain KRE1, stronger effect = lower value): 0.908 (active)
- normalized growth (S. cerevisiae deletion strains, locus YNR049C, strain mso1, stronger effect = lower value): 1.04
- normalized growth (S. cerevisiae deletion strains, locus YNR052C, strain pop2, stronger effect = lower value): 0.768 (active)
- normalized growth (S. cerevisiae deletion strains, locus YOL006C, strain TOP1, stronger effect = lower value): 0.425 (active)
- normalized growth (S. cerevisiae deletion strains, locus YOL012C, strain htz1): 1.94
- normalized growth (S. cerevisiae deletion strains, locus YOL147C, strain pex11, stronger effect = lower value): 0.803 (active)
- normalized growth (S. cerevisiae deletion strains, locus YOR001W, strain rrp6, stronger effect = lower value): 0.847 (active)
- normalized growth (S. cerevisiae deletion strains, locus YOR061W, strain CKA2, stronger effect = lower value): 0.91
- normalized growth (S. cerevisiae deletion strains, locus YOR069W, strain VPS5, stronger effect = lower value): 0.913 (active)
- normalized growth (S. cerevisiae deletion strains, locus YOR070C, strain gyp1, stronger effect = lower value): 0.903 (active)
- normalized growth (S. cerevisiae deletion strains, locus YOR080W, strain dia2, stronger effect = lower value): 1.02
- normalized growth (S. cerevisiae deletion strains, locus YOR083W, strain WHI5, stronger effect = lower value): 0.882 (active)
- normalized growth (S. cerevisiae deletion strains, locus YOR106W, strain vam3, stronger effect = lower value): 0.909
- normalized growth (S. cerevisiae deletion strains, locus YOR136W, strain idh2, stronger effect = lower value): 0.999
- normalized growth (S. cerevisiae deletion strains, locus YOR144C, strain elg1, stronger effect = lower value): 0.973
- normalized growth (S. cerevisiae deletion strains, locus YOR184W, strain ser1, stronger effect = lower value): 0.363 (active)
- normalized growth (S. cerevisiae deletion strains, locus YOR231W, strain MKK1, stronger effect = lower value): 0.888
- normalized growth (S. cerevisiae deletion strains, locus YOR265W, strain rbl2, stronger effect = lower value): 0.968
- normalized growth (S. cerevisiae deletion strains, locus YOR270C, strain vph1, stronger effect = lower value): 0.682 (active)
- normalized growth (S. cerevisiae deletion strains, locus YOR290C, strain snf2, stronger effect = lower value): 0.831 (active)
- normalized growth (S. cerevisiae deletion strains, locus YOR316C, strain cot1, stronger effect = lower value): 0.96
- normalized growth (S. cerevisiae deletion strains, locus YPL051W, strain arl3, stronger effect = lower value): 0.926
- normalized growth (S. cerevisiae deletion strains, locus YPL055C, strain LGE1, stronger effect = lower value): 0.677 (active)
- normalized growth (S. cerevisiae deletion strains, locus YPL078C, strain atp4, stronger effect = lower value): 0.898
- normalized growth (S. cerevisiae deletion strains, locus YPL106C, strain sse1, stronger effect = lower value): 1.32 [resistant] (active)
- normalized growth (S. cerevisiae deletion strains, locus YPL240C, strain hsp82, stronger effect = lower value): 1.01
- normalized growth (S. cerevisiae deletion strains, locus YPL241C, strain CIN2, stronger effect = lower value): 0.975
- normalized growth (S. cerevisiae deletion strains, locus YPL256C, strain CLN2, stronger effect = lower value): 0.951
- normalized growth (S. cerevisiae deletion strains, locus YPR119W, strain clb2, stronger effect = lower value): 1.04
- normalized growth (S. cerevisiae deletion strains, locus YPR141C, strain kar3, stronger effect = lower value): 1.03
- normalized growth (S. cerevisiae deletion strains, locus YPR163C, strain tif3, stronger effect = lower value): 0.856 (active)
- normalized growth (S. cerevisiae deletion strains, locus YPR167C, strain met16, stronger effect = lower value): 0.814 (active)
- normalized growth (S. cerevisiae deletion strains, strain wtn01, stronger effect = lower value): 0.849 (active)
- normalized growth (S. cerevisiae strains, strain wild type, stronger effect = lower value): 0.815 (active)

From PubChem BioAssay AID1159580 (chemical genetic matrix, 2015)
